From PubChem BioAssay (Tox21)
Results filed as inconclusive are left out. The source made the active and inactive calls. Unless noted, calls follow the shape of the dose curve; as a rule, active = well fitted curve in the direction sought with a large enough effect in the repeat runs; inconclusive = weak or mixed curves; inactive = no such curve, though single readings can be large; an effect the other way counts as inactive or inconclusive.

Assays:
[1] = qHTS assay to identify aromatase inhibitors - cell viability counter screen (AID 743084); details: MCF-7 aro ERE viability, CellTiter-Fluor, 24 h; series mostly up to 70.3 µM;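 also: cells stimulated with testosterone during compound exposure; nearly all actives have a fitted effect of over 55% in size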; also: potency is read from the fitted curve at half-maximal effect
[2] = molecular target: Aryl hydrocarbon receptor (Homo sapiens) (UniProt P35869); experiment: qHTS assay to identify small molecule that activate the aryl hydrocarbon receptor (AhR) signaling pathway (AID 743085); details: HepG2 AhR-luc (HG2L7.5c1), luciferase, 24 h; series mostly up to 70.3 µM; also: nearly all actives have a fitted effect of over 15% in size; also: potency is read from the fitted curve at half-maximal effect;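 as to activation: HG2L7.5c1 human HepG2 liver cells with stably integrated DRE-driven firefly reporter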
Summary of the method: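 Measured in HG2L7.5c1 cells: CellTiter-Fluor signal (30 min incubation, 37C) for viability, then luciferase luminescence (30 min, room temperature). Compound contact time was 24 h at 37C, following a 5 h pre-incubation.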

[3] = qHTS assay to identify small molecule that activate the aryl hydrocarbon receptor (AhR) signaling pathway - cell viability counter screen (AID 743086); details: HepG2-AhR-luc viability, CellTiter-Fluor, 24 h; series mostly up to 70.3 µM; also: nearly all actives have a fitted effect of over 45% in size; also: potency is read from the fitted curve at half-maximal effect
Summary of the method: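 Cytotoxicity counter screen: CellTiter-Fluor signal (30 min, 37 C) in 4000 HepG2 cells/well carrying the DRE-luciferase reporter, following 24 h compound exposure at 37 C.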

[4] = molecular target: Peroxisome proliferator-activated receptor gamma (Homo sapiens) (UniProt P37231); experiment: qHTS assay to identify small molecule agonists of the peroxisome proliferator-activated receptor gamma (PPARg) signaling pathway (AID 743094; active = well fitted activation curve with a large enough effect in the signal ratio in the repeat runs, not every such curve was filed as active; the % refers to the signal ratio); details: HEK293H PPARg-UAS-bla, beta-lactamase FRET ratio, 17 h; series mostly up to 57 µM
Summary of the method: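 Beta-lactamase FRET fluorescence was the read-out after a 1 h room-temperature substrate step, following 17 h compound treatment at 37C of HEK293H cells expressing a UAS-driven bla reporter responsive to PPARg.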

[5] = qHTS assay for small molecule agonists of the antioxidant response element (ARE) signaling pathway (AID 743202; active = well fitted activation curve with a large enough effect in the signal ratio in the repeat runs, not every such curve was filed as active; the % refers to the signal ratio); details: HepG2 ARE-bla reporter, beta-lactamase FRET, 16 h; series mostly up to 73.3 µM
Summary of the method: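 An ARE-responsive beta-lactamase gene stably integrated in HepG2 cells serves as reporter. After 5 h plating and 16 h compound incubation at 37 C, fluorescence of the B/G FRET substrate was measured.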

[6] = qHTS assay for small molecule agonists of the antioxidant response element (ARE) signaling pathway - cell viability counter screen (AID 743203; calls by dose curve; also: nearly all actives have a fitted effect of over 55% in size); details: ARE-bla HepG2 viability, CellTiter-Glo luminescence, 16 h; series mostly up to 73.3 µM
Summary of the method: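 HepG2 cells carrying ARE-driven beta-lactamase; 2,000 cells/well; 5 hrs plating; compound pinned from DMSO; 16 hrs 37C/5% CO2; CellTiter-Glo added; 30 min RT; luminescence.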

[7] = qHTS assay for small molecule activators of the heat shock response signaling pathway (AID 743210; active = well fitted activation curve with a large enough effect in the signal ratio in the repeat runs, with a control signal flat, not every such curve was filed as active; the % refers to the signal ratio; also: potency is read from the fitted curve at half-maximal effect;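 as to activation: HeLa cells with beta-lactamase reporter driven by heat shock elements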); details: HeLa HSE-bla reporter, beta-lactamase ratio, 5 h; series mostly up to 62.6 µM
Summary of the method: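 In HSE-bla HeLa cells, 5 h compound incubation (37 C) precedes addition of LiveBLAzer B/G substrate; after 2.5 h at room temperature, fluorescence intensity indicates reporter induction.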

[8] = qHTS assay to identify small molecule agonists of the peroxisome proliferator-activated receptor delta (PPARd) signaling pathway - cell viability counter screen (AID 743211); details: PPARd-bla HEK293H viability, CellTiter-Glo luminescence, 17 h; series mostly up to 62.6 µM; also: nearly all actives have a fitted effect of over 55% in size; also: potency is read from the fitted curve at half-maximal effect
Summary of the method: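 Following 5 h plating at 37 C and 5% CO2, PPARd UAS-bla HEK293H cells took up test compounds for 17 h. Viability was quantified by luminescence 30 min after CellTiter-Glo addition at room temperature.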

[9] = molecular target: Peroxisome proliferator-activated receptor delta (Homo sapiens) (UniProt Q03181); experiment: qHTS assay to identify small molecule agonists of the peroxisome proliferator-activated receptor delta (PPARd) signaling pathway (AID 743212; calls by dose curve); details: HEK293H PPARd-UAS-bla, beta-lactamase FRET ratio, 17 h; series mostly up to 62.6 µM
Summary of the method: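 HEK293H UAS-bla reporter cells, human PPARd system; compounds delivered in DMSO after 5 h plating, then at 37 C. Beta-lactamase FRET read, 2 h RT substrate step.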

[10] = qHTS assay to identify small molecule antagonists of the peroxisome proliferator-activated receptor delta (PPARd) signaling pathway - cell viability counter screen (AID 743213); details: PPARd-bla HEK293H viability, CellTiter-Glo luminescence, 17 h; series mostly up to 62 µM; also: nearly all actives have a fitted effect of over 50% in size
Summary of the method: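 Same-well viability: cells pre-incubated 5 h, dosed with compound plus 300 nM L165041, kept 17 h at 37 C, FRET substrate 2 h RT, then CellTiter-Glo 30 min RT and luminescence.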

[11] = molecular target: Peroxisome proliferator-activated receptor delta (Homo sapiens) (UniProt Q03181); experiment: qHTS assay to identify small molecule antagonists of the peroxisome proliferator-activated receptor delta (PPARd) signaling pathway (AID 743215; active = well fitted inhibition curve with a large enough effect in the signal ratio in the repeat runs, not every such curve was filed as active; the % refers to the signal ratio;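 also: cells stimulated with agonist L165041 at 300 nM final during compound exposure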); details: HEK293H PPARd-UAS-bla, beta-lactamase FRET ratio, antagonist, 17 h; series mostly up to 62 µM
Summary of the method: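 Read-out is beta-lactamase FRET fluorescence, measured 2 h after substrate addition at room temperature. Beforehand, UAS-bla HEK293H cells carrying the PPARd reporter were exposed to compounds with L165041 at 300 nM final for 17 h at 37 C.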

[12] = qHTS assay to identify small molecule agonists of the farnesoid-X-receptor (FXR) signaling pathway - cell viability counter screen (AID 743218); details: FXR-bla HEK293T viability, CellTiter-Glo luminescence, 16 h; series mostly up to 62.6 µM; also: nearly all actives have a fitted effect of over 45% in size; also: potency is read from the fitted curve at half-maximal effect
Summary of the method: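 HEK 293T FXR-bla cells; 5 h pre-incubation, 16 h compound exposure at 37 C; LiveBLAzer substrate 2 h RT, then CellTiter-Glo 30 min RT, luminescence.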

[13] = qHTS assay to identify small molecule antagonists of the farnesoid-X-receptor (FXR) signaling pathway - cell viability counter screen (AID 743221; active = well fitted cell-killing curve with a large enough effect in the repeat runs, not every such curve was filed as active; also: nearly all actives have a fitted effect of over 50% in size); details: FXR-bla HEK293T viability, CellTiter-Glo luminescence, 16 h; series mostly up to 62.6 µM
Summary of the method: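 Compound effects on cell number were measured as CellTiter-Glo luminescence in HEK 293T cells expressing FXR-UAS-bla, after 16 h at 37 C with 50 uM CDCA (final).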

[14] = molecular target: Peroxisome proliferator-activated receptor gamma (Homo sapiens) (UniProt P37231); experiment: qHTS assay to identify small molecule antagonists of the peroxisome proliferator-activated receptor gamma (PPARg) signaling pathway (AID 743191; calls by dose curve; also: nearly all actives have a fitted effect of over 30% in size); details: HEK293H PPARg-UAS-bla, beta-lactamase ratio, antagonist, 17 h; series mostly up to 62.6 µM
Summary of the method: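 Beta-lactamase reporter under UAS control in HEK293H PPARg-bla cells; compound treatment 17 h at 37C. Read-out: fluorescence intensity after 1 h room-temperature incubation with LiveBLAzer B/G FRET substrate.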

[15] = qHTS assay to identify small molecule antagonists of the peroxisome proliferator-activated receptor gamma (PPARg) signaling pathway - cell viability counter screen (AID 743194); details: PPARg-bla HEK293H viability, CellTiter-Glo luminescence, 17 h, co-treated with 50 nM rosiglitazone; series mostly up to 62.6 µM; also: nearly all actives have a fitted effect of over 55% in size
Summary of the method: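 Viability was measured as CellTiter-Glo luminescence in GeneBLAzer PPARg UAS-bla HEK293H cells. These cells had been exposed 17 h at 37 C to compounds together with rosiglitazone at 50 nM final, with the beta-lactamase readout taken in the same wells.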

[16] = molecular target: Bile acid receptor (Homo sapiens) (UniProt Q96RI1); experiment: qHTS assay to identify small molecule antagonists of the farnesoid-X-receptor (FXR) signaling pathway (AID 743217; active = well fitted inhibition curve with a large enough effect in the signal ratio in the repeat runs, not every such curve was filed as active; the % refers to the signal ratio); details: HEK293T FXR-UAS-bla, beta-lactamase ratio, CDCA-stimulated, 16 h; series mostly up to 62.6 µM
Summary of the method: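 HEK 293T FXR-UAS-bla, 5000 cells/well; compound + CDCA 50 uM final; 16 h, 37 °C; B/G FRET substrate 2 h RT; fluorescence.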

[17] = molecular target: Vitamin D3 receptor (Homo sapiens) (UniProt P11473); experiment: qHTS assay to identify small molecule agonists of the vitamin D receptor (VDR) signaling pathway (AID 743222; calls by dose curve); details: HEK293T VDR-UAS-bla, beta-lactamase FRET ratio, 16 h; series mostly up to 63.5 µM
Summary of the method: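 VDR-bla cells, 2,000/well; 4 h preincubation 37C; cpd (DMSO) 16 h; LiveBLAzer B/G substrate 2 h RT; fluorescence intensity read.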

[18] = qHTS assay for small molecule activators of the heat shock response signaling pathway - cell viability counter screen (AID 743209); details: HSE-bla HeLa viability, CellTiter-Glo luminescence, 5 h; series mostly up to 62.6 µM; also: nearly all actives have a fitted effect of over 50% in size
Summary of the method: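 Luminescence from CellTiter-Glo, added after the beta-lactamase FRET read, gave the viability signal. Cells were HSE-bla HeLa treated with DMSO-dissolved compounds for 5 h at 37 C following overnight plating.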

[19] = molecular target: Vitamin D3 receptor (Homo sapiens) (UniProt P11473); experiment: qHTS assay to identify small molecule antagonists of the vitamin D receptor (VDR) signaling pathway (AID 743223; active = well fitted inhibition curve with a large enough effect in the signal ratio in the repeat runs, not every such curve was filed as active; the % refers to the signal ratio); details: VDR-UAS-bla HEK293T, beta-lactamase FRET ratio, 16 h; series mostly up to 61 µM
Summary of the method: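 Beta-lactamase activity in VDR-bla cells is measured by FRET substrate fluorescence (2 h, room temperature) after cells spend 16 h at 37C with test compound and 3 nM final 1alpha,25-dihydroxyvitamin D3.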

[20] = molecular target: Bile acid receptor (Homo sapiens) (UniProt Q96RI1); experiment: qHTS assay to identify small molecule agonists of the farnesoid-X-receptor (FXR) signaling pathway (AID 743220; active = well fitted activation curve with a large enough effect in the signal ratio in the repeat runs, not every such curve was filed as active; the % refers to the signal ratio); details: HEK293T FXR-UAS-bla, beta-lactamase FRET ratio, 16 h; series mostly up to 62.6 µM
Summary of the method: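 Beta-lactamase reporter under UAS control in GeneBLAzer FXR HEK 293T cells (5000/well) measured with LiveBLAzer FRET substrate after 2 h at room temperature. Compound exposure lasted 16 h at 37C.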

Measured: Potency

Chain of Aryl hydrocarbon receptor (Homo sapiens) (P35869 whole entry, looked up): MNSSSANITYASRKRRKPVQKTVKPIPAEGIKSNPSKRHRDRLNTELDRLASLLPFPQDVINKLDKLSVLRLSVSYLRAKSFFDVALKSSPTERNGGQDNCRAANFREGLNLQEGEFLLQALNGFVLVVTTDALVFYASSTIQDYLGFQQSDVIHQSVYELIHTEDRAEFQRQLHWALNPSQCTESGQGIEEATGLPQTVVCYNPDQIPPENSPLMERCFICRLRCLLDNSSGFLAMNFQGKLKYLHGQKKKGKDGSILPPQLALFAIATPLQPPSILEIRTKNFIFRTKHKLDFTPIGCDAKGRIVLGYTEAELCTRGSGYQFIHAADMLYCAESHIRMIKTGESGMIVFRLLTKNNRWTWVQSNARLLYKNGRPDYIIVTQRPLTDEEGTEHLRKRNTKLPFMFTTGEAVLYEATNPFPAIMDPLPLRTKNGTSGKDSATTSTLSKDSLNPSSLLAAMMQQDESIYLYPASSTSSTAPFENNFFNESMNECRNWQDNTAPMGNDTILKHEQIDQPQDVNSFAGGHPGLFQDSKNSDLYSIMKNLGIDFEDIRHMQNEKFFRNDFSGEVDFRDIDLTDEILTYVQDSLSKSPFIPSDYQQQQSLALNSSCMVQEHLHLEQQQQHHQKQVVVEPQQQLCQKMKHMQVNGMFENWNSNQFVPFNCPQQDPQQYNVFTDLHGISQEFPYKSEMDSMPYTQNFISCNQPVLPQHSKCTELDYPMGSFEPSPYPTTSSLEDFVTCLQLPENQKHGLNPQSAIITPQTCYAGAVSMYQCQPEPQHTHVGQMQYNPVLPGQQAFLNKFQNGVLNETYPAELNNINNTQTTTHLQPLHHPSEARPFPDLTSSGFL
Chain of Peroxisome proliferator-activated receptor gamma (Homo sapiens) (P37231 whole entry, looked up): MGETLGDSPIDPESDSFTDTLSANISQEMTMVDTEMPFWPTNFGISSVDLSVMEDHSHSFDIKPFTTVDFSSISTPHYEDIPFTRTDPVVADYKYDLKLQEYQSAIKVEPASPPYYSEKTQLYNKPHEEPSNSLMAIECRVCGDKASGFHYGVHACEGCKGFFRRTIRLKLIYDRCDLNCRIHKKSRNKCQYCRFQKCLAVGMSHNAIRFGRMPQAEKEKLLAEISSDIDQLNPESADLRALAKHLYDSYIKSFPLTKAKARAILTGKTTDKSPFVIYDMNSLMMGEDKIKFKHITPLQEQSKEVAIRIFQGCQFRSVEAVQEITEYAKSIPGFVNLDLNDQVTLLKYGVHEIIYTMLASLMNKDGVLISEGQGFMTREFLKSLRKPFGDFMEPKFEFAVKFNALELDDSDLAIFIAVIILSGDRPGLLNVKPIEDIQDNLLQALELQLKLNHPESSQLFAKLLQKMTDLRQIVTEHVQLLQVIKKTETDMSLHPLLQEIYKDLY
Chain of Vitamin D3 receptor (Homo sapiens) (P11473 whole entry, looked up): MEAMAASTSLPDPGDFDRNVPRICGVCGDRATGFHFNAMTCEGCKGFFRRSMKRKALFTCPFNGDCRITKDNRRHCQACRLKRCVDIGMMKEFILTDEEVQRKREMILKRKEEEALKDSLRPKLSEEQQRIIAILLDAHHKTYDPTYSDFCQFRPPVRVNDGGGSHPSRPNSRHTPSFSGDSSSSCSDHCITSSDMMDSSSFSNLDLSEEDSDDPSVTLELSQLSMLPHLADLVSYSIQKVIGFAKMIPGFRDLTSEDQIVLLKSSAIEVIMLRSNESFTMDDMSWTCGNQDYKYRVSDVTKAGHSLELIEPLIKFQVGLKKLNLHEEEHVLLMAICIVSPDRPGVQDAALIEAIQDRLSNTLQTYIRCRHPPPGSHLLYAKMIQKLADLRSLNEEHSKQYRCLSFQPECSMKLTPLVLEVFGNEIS
Chain of Peroxisome proliferator-activated receptor delta (Homo sapiens) (Q03181 whole entry, looked up): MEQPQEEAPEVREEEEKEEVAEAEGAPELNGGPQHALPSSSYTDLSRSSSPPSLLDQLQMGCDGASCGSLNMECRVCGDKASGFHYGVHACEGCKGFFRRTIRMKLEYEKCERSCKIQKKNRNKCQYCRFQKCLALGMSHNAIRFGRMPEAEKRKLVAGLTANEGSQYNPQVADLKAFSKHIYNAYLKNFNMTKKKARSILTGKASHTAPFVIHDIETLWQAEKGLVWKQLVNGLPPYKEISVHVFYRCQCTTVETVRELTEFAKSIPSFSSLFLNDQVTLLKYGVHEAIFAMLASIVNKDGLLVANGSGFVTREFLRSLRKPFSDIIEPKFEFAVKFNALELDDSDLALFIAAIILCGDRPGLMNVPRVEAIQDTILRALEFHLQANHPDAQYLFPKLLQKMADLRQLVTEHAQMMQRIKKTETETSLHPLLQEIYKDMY
Chain of Bile acid receptor (Homo sapiens) (Q96RI1 whole entry, looked up): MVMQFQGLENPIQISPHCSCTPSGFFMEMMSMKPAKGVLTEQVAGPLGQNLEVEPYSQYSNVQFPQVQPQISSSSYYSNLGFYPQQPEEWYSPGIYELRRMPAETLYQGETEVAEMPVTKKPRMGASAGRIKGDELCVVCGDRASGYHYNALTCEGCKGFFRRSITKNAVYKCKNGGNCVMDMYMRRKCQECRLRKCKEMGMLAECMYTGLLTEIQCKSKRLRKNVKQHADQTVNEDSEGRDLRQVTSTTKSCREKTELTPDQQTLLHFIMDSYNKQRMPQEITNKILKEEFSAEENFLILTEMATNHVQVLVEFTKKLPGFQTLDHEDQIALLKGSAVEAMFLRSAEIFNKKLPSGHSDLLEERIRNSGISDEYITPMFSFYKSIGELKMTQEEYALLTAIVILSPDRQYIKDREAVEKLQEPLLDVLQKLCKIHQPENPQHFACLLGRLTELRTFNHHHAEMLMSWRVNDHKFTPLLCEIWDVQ

CCOC(=O)c1cccnc1
inactive: [1] | [2] | [3] | [4] | [5] | [6] | [7] | [8] | [9] | [10] | [11] | [12] | [13]

O=C(c1ccc(F)cc1)C1CCN(CCn2c(=S)[nH]c3ccccc3c2=O)CC1
inactive: [1] | [2] | [3] | [14] | [15] | [6] | [12]
active: [7] 19.6 µM

C1CCCNCCC1
inactive: [1] | [2] | [3] | [4] | [15] | [5] | [6] | [7] | [8] | [9] | [16] | [12] | [17]

CO[C@@H]1[C@H](OC(=O)/C=C/C=C/C=C/C=C/C(=O)O)CC[C@]2(CO2)[C@H]1[C@@]1(C)O[C@@H]1CC=C(C)C
active: [12] 1.95 µM
inactive: [1] | [2] | [3] | [4] | [15] | [6] | [18] | [9] | [10] | [11] | [17] | [19]

Clc1ccc(Cn2c(CN3CCCC3)nc3ccccc32)cc1
active: [8] 29.8 µM
inactive: [1] | [2] | [3] | [4] | [15] | [6] | [18]

CC1=CC=C(C(C)C)CC1
inactive: [1] | [2] | [3] | [4] | [5] | [6] | [18] | [7] | [8] | [10] | [12] | [13]

CCOc1ccc(O)cc1
inactive: [1] | [2] | [3] | [14] | [15] | [6] | [18] | [7] | [8] | [9] | [10] | [11] | [12] | [13] | [17]

Nc1ccc(N)c2c1C(=O)c1ccccc1C2=O
inactive: [4] | [15] | [6] | [18] | [7] | [9] | [10] | [11] | [13] | [17]
active: [1] 17.2 µM | [2] 6.11 µM | [3] 21.7 µM

Nc1cccc(S(=O)(=O)c2cccc(N)c2)c1
inactive: [1] | [2] | [3] | [4] | [15] | [6] | [18] | [7] | [8] | [9] | [11] | [12] | [17] | [19]

O=C(O)C(S)C(S)C(=O)O (stereo not drawn)
inactive: [1] | [2] | [3] | [15] | [6] | [18] | [8] | [9] | [10] | [11] | [16] | [12] | [20] | [13] | [17] | [19]

CC(C)OC(=O)C(C)N(C(=O)c1ccccc1)c1ccc(F)c(Cl)c1 (stereo not drawn)
inactive: [1] | [2] | [4] | [14] | [15] | [6] | [18] | [7] | [9] | [10] | [12] | [19]

CCCCCCCCO[C@@H]1O[C@H](CO)[C@@H](O)[C@H](O)[C@H]1O
inactive: [1] | [2] | [4] | [14] | [15] | [6] | [18] | [7] | [8] | [9] | [10] | [16] | [12] | [20] | [13] | [17]
